In PubChem BioAssay (NCI) one finds growth data, which are given here for 31 molecules.

Common to all, as to assay: NCI-60 one-dose screen, 48 h (100 = growth as untreated, 0 = no growth, -100 = all killed)
What all share (details): 10 µM unless noted

Assay [1] concerns EKVX NSCLC.
The test system of assay [2] is SN12C renal.
Assay [3] has as its system UO-31 renal.
For assay [4], the system named is TK-10 renal.
Assay [5] relates to ACHN renal.
For assay [6], the system named is CAKI-1 renal.
The subject of assay [7] is A498 renal.
In assay [8] the test system is MOLT-4 leukemia.
The subject of assay [9] is SR leukemia.
In assay [10] the test system is CCRF-CEM leukemia.

About 83,000 compounds went through this panel and 20% of them were active in at least one assay; those are over-represented in the sample as a whole.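 Plates (96-well) were seeded with cells, treated with compound at one concentration, and incubated for 48 hours before percent growth was determined.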 A number with no mark means an inactive call. Active and inactive are the calls of the source. Rule for the calls: active = growth percent below 10; inactive = the rest.

For the molecule `COc1ccc2c(c1)C(=O)c1c-2c(OCCN(C)C)nc2cc(OC)ccc12`, the growth was 20.6% in assay [1]; 22.6% in [2]; -43.7% (active) in assay [3]; 28.5% in assay [4]; -78.6% (active) in assay [5]; 9.1% (active) in assay [6]. The growth in assay [7] was 38.4%; in assay [8] it was -7.63% (active); in [9], -29.2% (active).

As to `CCCc1nn(C)c2c(=O)[nH]c(-c3cc(S(=O)(=O)N4CCN(C)CC4)ccc3OCC)nc12`, the growth in [1] was 95.1%; in assay [2], 102%; in assay [3] it was 78.7%; in assay [4], 113%; in [5] it was 92.8%; in assay [6], 80.2%. Moreover, the growth in assay [7] was 103%; in assay [8], 94.8%.

Regarding `COc1cc2c(c(OC)c1OC)-c1ccc(NN(C(=O)c3ccccc3)C(=O)c3ccccc3)c(=O)cc1[C@@H](NC(C)=O)CC2` (tested in a mixture with another compound), the growth in [1] is 30.8%; in assay [2], 64.8%; in assay [3] it was 62.3%; in [4] it was 40.8%; in assay [5], 63%; in assay [6] it was -2.24% (active). The growth in assay [7] is 15.1%; in assay [8] it was 22.8%; in assay [9] it was 18.1%.

Turning to `CSc1nc2c(c(=O)n1C)C(c1ccccc1)C1=C(N2)/C(=C/c2ccccc2)CCC1` (stereo not drawn), the growth in assay [1] is 39.1%; in assay [2], 55.4%; in assay [3] it was 34.9%; in assay [4], 51%; in assay [5] it was 57.3%; in assay [6], 20.7%. The growth is 81.4% in assay [7], 27.5% in [8] and -14.2% (active) in [9].

In the case of `Cn1c(=O)c2c(nc(Br)n2CCC(=O)Nc2ccc(F)cc2)n(C)c1=O`, the growth is 108% in assay [1]; 106% in [2]; 78.3% in assay [3]; 103% in [4]; 102% in assay [5]; 93.7% in assay [6]. Besides, the growth in [7] was 98.2%; in [8] it was 95.9%; in assay [9] it was 107%.

For the molecule `Fc1ccc(-c2nnc(/C=C/c3cn(-c4ccccc4)nc3-c3ccccc3)o2)cc1`, the growth was 103% in assay [1]; 84.1% in assay [2]; 84.1% in [3]; 107% in assay [4]; 90.9% in assay [5]; 84.3% in assay [6]. In addition, the growth was 97.1% in assay [10], 99.3% in assay [8] and 65.7% in [9].

Consider `O=C(Cn1ccnc1)NC(c1ccccc1)c1ccccc1`, for which the growth in [1] is 97.5%; in [2] it was 97%; in assay [3] it was 89.5%; in assay [4], 97.5%; in assay [5], 91.9%; in assay [6] it was 96.7%. In addition, the growth in [7] was 67.6%; in [8] it was 107%; in assay [9], 98.4%.

With `O=C1Nc2ccccc2C12Nc1cc(Cl)ccc1S2` (stereo not drawn), the growth was 74% in assay [1]; 94.7% in assay [2]; 69.6% in assay [3]; 141% in assay [4]; 99.6% in assay [5]; 70.7% in [6]. Also, the growth in [7] is 107%; in [8] it was 60.1%.

As to `COc1ccc(C(=O)C(C)Br)cc1OC` (stereo not drawn), the growth was 98.4% in assay [1]; 72.9% in [2]; 71.8% in assay [3]; 101% in assay [4]; 80.3% in [5]; 60.1% in assay [6]. Moreover, the growth in [10] is 26.7%; in assay [8], 71.3%; in [9] it was 18.6%.

Take `c1ccc2cc(C[n+]3ccn(CCCCCCCn4cc[n+](Cc5ccc6ccccc6c5)c4)c3)ccc2c1`: the growth was 27.9% in assay [1]; 24.2% in assay [2]; 76.7% in assay [3]; 70.6% in assay [4]; 60.2% in assay [5]; 91.9% in [6]. Also, the growth was -3.36% (active) in assay [7], 56.1% in assay [8] and 50.9% in [9].

Turning to `CCc1[nH]nc(-c2ccc(OC)cc2)c1-c1ccccc1OCCN(CC)CC`, the growth is 94.5% in assay [1]; 96.5% in [2]; 67.3% in [3]; 109% in [4]; 98.5% in assay [5]; 89% in assay [6]. In addition, the figures for the growth in assay [7], in assay [8] and in assay [9] were 80.7%, 85.8% and 62.7%, respectively.

`COc1cc(C2CC(=O)Nc3c2cc(Br)c2ccccc32)cc(Br)c1OC` (stereo not drawn): the growth is 41.7% in assay [1]; 54.5% in assay [2]; 0.792% (active) in assay [3]; -7.53% (active) in assay [4]; 5.63% (active) in assay [5]; 3.19% (active) in assay [6]. Besides, the growth in [7] is -2.63% (active); in assay [8] it was 30.9%; in assay [9], -53.1% (active).

Consider `O=C(Nc1ccc(Cl)cc1)c1cc2c(cc1O)[nH]c1ccccc12`, for which the growth in [1] is 10.8%; in assay [2], 20.1%; in assay [3] it was 39.9%; in assay [4] it was 4.83% (active); in assay [5], 22.2%; in assay [6] it was 10.2%. Besides, the growth in [7] was 29.8%; in assay [8], -9.5% (active); in [9] it was 1.22% (active).

`CN(C)c1ccc2[nH]c3c(C(N)=O)cc(=O)c(=O)c=3oc2c1`: the growth in [1] is 100%; in assay [2], 54.5%; in [3], 56.3%; in assay [4], 111%; in assay [5], 29.7%; in assay [6], 83.2%. Further, the growth in assay [7] is 87.7%; in assay [8] it was 9.08% (active); in assay [9], 31%.

For the molecule `Nc1ccc(C2=Nc3cccc4cccc(c34)S2)cc1`, the growth in assay [1] is 67.3%; in assay [2], 94.2%; in assay [3], 60.4%; in assay [4], 88.3%; in [5] it was 81.3%; in assay [6], 75.7%. Further, the values for the growth in [7], in [8] and in [9] were 55.9%, 82.2% and 57.5%, respectively.

For the molecule `CC1=C(C(=O)Nc2ccccc2)C(c2ccc3c(c2)OCCO3)NC(=O)N1` (stereo not drawn), the growth was 112% in assay [1]; 100% in assay [2]; 87% in [3]; 133% in [4]; 104% in assay [5]; 95.6% in [6]. For the same molecule, the growth was 101% in assay [7], 101% in [8] and 92.9% in assay [9].

For the molecule `COc1cc(NC(=O)c2cc3ccccc3cc2O)c(OC)cc1Cl`, the growth in assay [1] was 9.25% (active); in [2], 10.2%; in [3], -25.8% (active); in [4] it was 22.6%; in assay [5], 3.75% (active); in [6], -2.48% (active). For the same molecule, the figures for the growth in [7], in assay [8] and in assay [9] were 25.4%, -18.8% (active) and 1.88% (active), respectively.

On to `Oc1ccc(-c2nn(-c3ccccc3)cc2-c2nc3ccccc3s2)cc1`, for which the growth was 79.5% in [1]; 85.3% in assay [2]; 55.4% in assay [3]; 142% in [4]; 91.1% in assay [5]; 82% in assay [6]. The growth in assay [7] was 81.7%; in assay [8], 87.8%; in assay [9] it was 75.4%.

Consider `Clc1cc(Cl)c(OCC#CI)cc1Cl`, for which the growth is 98.8% in [1]; 53.7% in [2]; 38.4% in [3]; 69.8% in assay [4]; 2.93% (active) in assay [5]; 15.7% in [6]. Moreover, the growth in assay [7] was 119%; in assay [8], 41.5%; in assay [9], 11.4%.

With `C=Cc1nn2c(CCC(=O)c3nc4ccccc4[nH]3)nnc2s1`, the growth is 106% in [1]; 101% in assay [2]; 76.2% in assay [3]; 131% in assay [4]; 96.2% in [5]; 96.7% in assay [6]. Besides, the results for the growth in [10] and in assay [8] were 104% and 102%, respectively.

With `Cc1nc2cc(NC(=O)CN3CCN(CCN4C(=O)c5cccc6cccc(c56)C4=O)CC3)ccc2s1`, the growth was 69.9% in assay [1]; 39.8% in assay [2]; 53.6% in assay [3]; 87.9% in [4]; 33.9% in [5]; 72.9% in assay [6]. In addition, the growth was 31.7% in assay [10], 9.64% (active) in assay [8] and 22% in assay [9].

Turning to `CCOC(=O)C1=C(COCCN)NC(C)=C(C(=O)OC)C1c1ccccc1Cl` (stereo not drawn), the growth is 83.9% in assay [1]; 75.9% in assay [2]; 45.4% in assay [3]; 67.8% in assay [4]; 43.8% in assay [5]; 64.5% in assay [6]. Also, the values for the growth in [10] and in assay [8] were 66.2% and 67%, respectively.

`CC(=O)n1c2ccccc2c2ccccc21`: the growth was 103% in assay [1]; 107% in [2]; 83.6% in assay [3]; 115% in assay [4]; 117% in [5]; 97.5% in [6]. Further, the figures for the growth in assay [7] and in assay [8] were 95.1% and 104%, respectively.

With `COc1c(O)cc2oc3cc(O)c(CC=C(C)C)c(O)c3c(=O)c2c1C/C=C(\C)CCC=C(C)C`, the growth in [1] was 81.5%; in assay [2] it was -8.91% (active); in [3], 58.3%; in [4], 37.3%; in assay [5], 22.6%; in assay [6], 79.3%. The growth in assay [7] was 120%; in [8], 6.16% (active); in assay [9], -18.2% (active).

On to `O=C1/C(=C/c2ccc3cccc(Cl)c3n2)SC(=S)N1CCc1ccc(O)cc1`, for which the growth was 83.7% in assay [1]; 87.1% in assay [2]; 39.8% in assay [3]; 129% in assay [4]; 82.6% in assay [5]; 51% in assay [6]. Besides, the growth was 58.6% in assay [7], 48.9% in assay [8] and 79% in assay [9].

Consider `O=C(/C=C/c1cc2ccccc2[nH]c1=O)c1ccc(O)cc1`, for which the growth was 87.5% in assay [1]; 47.5% in assay [2]; 45.6% in assay [3]; 50.1% in assay [4]; 66.2% in assay [5]; 40.9% in assay [6]. Also, the values for the growth in assay [7], in assay [8] and in assay [9] were 56.2%, 30.9% and -0.193% (active), respectively.

Turning to `O=C(NCCc1ccccc1)C1CCC(=O)N1Cc1ccc(Br)cc1` (stereo not drawn), the growth in assay [1] is 103%; in [2] it was 104%; in [3] it was 92.6%; in assay [4], 99.7%; in [5] it was 107%; in assay [6], 100%. The growth was 88.3% in assay [7], 94% in [8] and 102% in assay [9].

For the molecule `Cc1ccc(C(O)C2=CC(=O)c3ccccc3C2=O)cc1` (stereo not drawn), the growth in assay [1] is 91.2%; in [2] it was 94.9%; in assay [3], 73.2%; in [4], 118%; in assay [5], 86.7%; in assay [6], 100%. Also, the results for the growth in assay [7], in assay [8] and in assay [9] were 95.9%, 94.7% and 90%, respectively.

With `COc1ccc(-c2c3c(nn2-c2ccc(N)cc2)CCc2cnoc2-3)cc1OC`, the growth in [1] is 102%; in [2], 92.4%; in assay [3], 62.1%; in assay [4], 88.5%; in assay [5], 81.7%; in assay [6] it was 82.1%. Also, the growth in assay [10] was 61.5%; in assay [8] it was 86.4%.

In the case of `COc1ccc(C2CC(c3cccc(Nc4ccnc5cc(Cl)ccc45)c3)=NN2C=O)cc1` (stereo not drawn), the growth in assay [1] is 39.4%; in [2], 37.9%; in [3], 22.8%; in assay [4], 41.5%; in [5], 45.5%; in assay [6] it was 17.4%. In addition, the growth in assay [7] is 7.17% (active); in assay [8] it was 15.8%; in assay [9], 6.76% (active).

For the molecule `Cc1ccc(C(C)C)cc1NC(=O)Nc1ccc([N+](=O)[O-])cc1`, the growth in assay [1] is 15.6%; in assay [2], 10.9%; in assay [3] it was -0.838% (active); in [4], 16.8%; in assay [5], 7.86% (active); in assay [6], 10.5%. Besides, the figures for the growth in assay [7], in [8] and in assay [9] were 7.54% (active), -23% (active) and 3.13% (active), respectively.
